Experimental data as given in PubChem BioAssay (NCI).
About 83,000 compounds went through this panel and 20% of them were active in at least one assay; those are over-represented in the sample as a whole.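 Each cell line was grown in a 96-well plate and treated with one concentration of compound for 48 hours. Values below 10 were considered active.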 Calls of active or inactive are those of the source.

Tests used:
Assay in all cases: NCI-60 one-dose screen, 48 h (100 = growth as untreated, 0 = no growth, -100 = all killed)
Conditions in all cases: 10 µM
SK-MEL-2 melanoma = system: SK-MEL-2 melanoma
EKVX NSCLC = system: EKVX NSCLC
UO-31 renal = system: UO-31 renal
TK-10 renal = system: TK-10 renal
ACHN renal = system: ACHN renal
CAKI-1 renal = system: CAKI-1 renal
A498 renal = system: A498 renal
CCRF-CEM leukemia = system: CCRF-CEM leukemia
SR leukemia = system: SR leukemia
OVCAR-8 ovarian = system: OVCAR-8 ovarian
OVCAR-5 ovarian = system: OVCAR-5 ovarian
OVCAR-4 ovarian = system: OVCAR-4 ovarian
SK-OV-3 ovarian = system: SK-OV-3 ovarian
IGROV1 ovarian = system: IGROV1 ovarian
OVCAR-3 ovarian = system: OVCAR-3 ovarian
NCI/ADR-RES ovarian = system: NCI/ADR-RES ovarian
MOLT-4 leukemia = system: MOLT-4 leukemia
RPMI-8226 leukemia = system: RPMI-8226 leukemia
HS 578T breast = system: HS 578T breast
SN12C renal = system: SN12C renal

Measured: growth

COc1ccc2[nH]c(=O)c(CSc3cccc(N)c3)cc2c1
inactive: SK-MEL-2 melanoma 64% | EKVX NSCLC 48.7% | UO-31 renal 56.8% | TK-10 renal 72.3% | ACHN renal 20.9% | CAKI-1 renal 40.5% | A498 renal 72.6% | CCRF-CEM leukemia 47.2% | SR leukemia 39.1% | OVCAR-8 ovarian 59.2% | OVCAR-5 ovarian 91.6% | OVCAR-4 ovarian 49.8% | SK-OV-3 ovarian 94.5% | IGROV1 ovarian 74.1% | OVCAR-3 ovarian 66.9% | NCI/ADR-RES ovarian 73%

COc1ccc(OC)c(/C=N/NC(=O)c2ccc3nc(-c4ccc(Cl)cc4)[nH]c3c2)c1
inactive: SK-MEL-2 melanoma 103% | EKVX NSCLC 57.5% | UO-31 renal 68% | TK-10 renal 89.1% | ACHN renal 46.9% | CAKI-1 renal 61.6% | A498 renal 43.8% | CCRF-CEM leukemia 43.9% | MOLT-4 leukemia 41.1% | SR leukemia 68.6% | RPMI-8226 leukemia 37.7% | OVCAR-8 ovarian 82.8% | OVCAR-5 ovarian 104% | OVCAR-4 ovarian 61.1% | SK-OV-3 ovarian 84.9% | IGROV1 ovarian 92.2% | OVCAR-3 ovarian 89.2% | HS 578T breast 51.2% | NCI/ADR-RES ovarian 88.8%

Cc1nn(-c2ccccc2)c2ncn(CC(=O)N/N=C/c3c[nH]c4ccccc34)c(=O)c12
inactive: SK-MEL-2 melanoma 86.3% | EKVX NSCLC 61.2% | SN12C renal 89.7% | TK-10 renal 107% | ACHN renal 85.2% | CAKI-1 renal 71.9% | A498 renal 79.5% | CCRF-CEM leukemia 85% | MOLT-4 leukemia 55.8% | RPMI-8226 leukemia 73.2% | OVCAR-8 ovarian 89.1% | OVCAR-5 ovarian 103% | OVCAR-4 ovarian 83.2% | SK-OV-3 ovarian 106% | IGROV1 ovarian 106% | OVCAR-3 ovarian 84.3% | HS 578T breast 72.7% | NCI/ADR-RES ovarian 101%

Cc1cccc2cc(-c3cc(-c4ccccc4)nc(=O)[nH]3)c(Cl)nc12
inactive: SK-MEL-2 melanoma 102% | EKVX NSCLC 84.6% | SN12C renal 84% | TK-10 renal 110% | ACHN renal 91.8% | CAKI-1 renal 87.2% | A498 renal 94.5% | OVCAR-5 ovarian 93% | OVCAR-4 ovarian 103% | SK-OV-3 ovarian 118% | IGROV1 ovarian 101% | OVCAR-3 ovarian 91.4% | HS 578T breast 89.8% | NCI/ADR-RES ovarian 73.5%
active: CCRF-CEM leukemia 8.46%

CN1CCc2c(sc3ncnc(N/N=C/c4cn(-c5ccccc5)nc4-c4ccc(Br)cc4)c23)C1
inactive: SK-MEL-2 melanoma 58.3% | EKVX NSCLC 20.5% | SN12C renal 13.9% | TK-10 renal 92.3% | ACHN renal 65.6% | CAKI-1 renal 84.1% | A498 renal 94.8% | CCRF-CEM leukemia 15.7% | OVCAR-5 ovarian 48.5% | SK-OV-3 ovarian 107% | IGROV1 ovarian 56.7% | HS 578T breast 70.1%
active: MOLT-4 leukemia 2.95% | OVCAR-8 ovarian 4.42% | OVCAR-3 ovarian 4.8% | NCI/ADR-RES ovarian 8.08%

Cn1cc(-c2cc(N)n3nc(-c4c[nH]c5ccc(Br)cc45)cc3n2)c2cc(Br)cnc21
active: SK-MEL-2 melanoma -83.6% | EKVX NSCLC -84.1% | UO-31 renal -70.9% | TK-10 renal -81.9% | ACHN renal -93.2% | CAKI-1 renal -69.1% | A498 renal -86.5% | CCRF-CEM leukemia -32.1% | MOLT-4 leukemia -28.6% | SR leukemia -15.6% | RPMI-8226 leukemia -6.39% | OVCAR-8 ovarian -41.6% | OVCAR-5 ovarian -61.9% | OVCAR-4 ovarian -41.1% | SK-OV-3 ovarian -55.9% | IGROV1 ovarian -21.6% | OVCAR-3 ovarian -90.4% | HS 578T breast -29% | NCI/ADR-RES ovarian -60%

COc1cc(OC(F)(F)F)ccc1C(=O)Nc1sc2c(c1C#N)CCC(=O)C2
inactive: SK-MEL-2 melanoma 105% | EKVX NSCLC 46.7% | UO-31 renal 62.4% | TK-10 renal 94.2% | ACHN renal 87.1% | CAKI-1 renal 71.6% | CCRF-CEM leukemia 18.3% | MOLT-4 leukemia 90.8% | SR leukemia 15.1% | RPMI-8226 leukemia 51.7% | OVCAR-8 ovarian 93% | OVCAR-5 ovarian 138% | OVCAR-4 ovarian 62.1% | SK-OV-3 ovarian 81.2% | IGROV1 ovarian 112% | OVCAR-3 ovarian 112% | HS 578T breast 75.9% | NCI/ADR-RES ovarian 75.1%

O=c1[nH]c2ccccc2cc1CSc1ccc(Nc2nccc(-c3ccc(Cl)cc3)n2)cc1
inactive: CCRF-CEM leukemia 57.1% | MOLT-4 leukemia 59.8% | SR leukemia 59.2% | RPMI-8226 leukemia 21.2% | IGROV1 ovarian 11%
active: SK-MEL-2 melanoma 4.31% | SN12C renal -47.7% | UO-31 renal -70.4% | TK-10 renal -64.2% | ACHN renal -89.9% | CAKI-1 renal -83.5% | A498 renal -65.3% | OVCAR-8 ovarian -52.9% | OVCAR-5 ovarian -19.5% | OVCAR-4 ovarian -76.8% | SK-OV-3 ovarian -15.1% | OVCAR-3 ovarian -73.9% | HS 578T breast -22.1% | NCI/ADR-RES ovarian -39%

Cc1ccc(-c2cc(-c3cc4ccccc4nc3Cl)[nH]c(=S)n2)cc1
inactive: SK-MEL-2 melanoma 11.8% | EKVX NSCLC 50% | SN12C renal 63.8% | ACHN renal 46.5% | CAKI-1 renal 61.5% | A498 renal 79.5% | CCRF-CEM leukemia 33.2% | MOLT-4 leukemia 17.5% | RPMI-8226 leukemia 64.6% | OVCAR-8 ovarian 68.2% | OVCAR-5 ovarian 87% | OVCAR-4 ovarian 80.6% | SK-OV-3 ovarian 74.2% | IGROV1 ovarian 58.7% | OVCAR-3 ovarian 68.4% | HS 578T breast 32.2% | NCI/ADR-RES ovarian 42%

NC1=NC(c2ccccc2Cl)N=C(Nc2nn[nH]n2)N1 (stereo not drawn)
inactive: SK-MEL-2 melanoma 116% | EKVX NSCLC 96.2% | SN12C renal 107% | ACHN renal 103% | CAKI-1 renal 94.5% | A498 renal 104% | CCRF-CEM leukemia 151% | MOLT-4 leukemia 124% | RPMI-8226 leukemia 99.2% | OVCAR-8 ovarian 102% | OVCAR-5 ovarian 118% | OVCAR-4 ovarian 99.8% | SK-OV-3 ovarian 123% | IGROV1 ovarian 115% | OVCAR-3 ovarian 107% | HS 578T breast 103% | NCI/ADR-RES ovarian 104%

COc1ccc2nc(Cl)c(-c3cc(-c4ccccc4)nc(=O)[nH]3)cc2c1
active: MOLT-4 leukemia -11.4% | RPMI-8226 leukemia -14.7% | NCI/ADR-RES ovarian 6.75%
inactive: SK-MEL-2 melanoma 93.3% | EKVX NSCLC 73.3% | SN12C renal 42.9% | TK-10 renal 96.9% | ACHN renal 79% | CAKI-1 renal 74.2% | A498 renal 104% | CCRF-CEM leukemia 16.4% | OVCAR-8 ovarian 11.3% | OVCAR-5 ovarian 93.1% | OVCAR-4 ovarian 85.3% | SK-OV-3 ovarian 108% | IGROV1 ovarian 78.2% | OVCAR-3 ovarian 16.6% | HS 578T breast 77.3%

CN(C(=O)c1ccc(C(F)(F)F)cc1C(F)(F)F)c1sc2c(c1C#N)CCC(=O)C2
inactive: SK-MEL-2 melanoma 96.8% | EKVX NSCLC 73.7% | UO-31 renal 62.4% | TK-10 renal 94.2% | ACHN renal 82.7% | CAKI-1 renal 61.3% | A498 renal 125% | MOLT-4 leukemia 36.4% | OVCAR-8 ovarian 82.2% | OVCAR-5 ovarian 108% | OVCAR-4 ovarian 59.3% | SK-OV-3 ovarian 85.9% | IGROV1 ovarian 97.6% | OVCAR-3 ovarian 29.7% | HS 578T breast 69.4% | NCI/ADR-RES ovarian 55%
active: CCRF-CEM leukemia -0.48% | SR leukemia 1.6%

N#Cc1c(NC(=O)c2cccc(C(F)(F)F)c2)sc2c1CCC(O)=C2
active: SK-MEL-2 melanoma -1.48%
inactive: EKVX NSCLC 22.8% | UO-31 renal 17.6% | TK-10 renal 63.1% | ACHN renal 31.4% | CAKI-1 renal 44.5% | A498 renal 69% | CCRF-CEM leukemia 21.9% | MOLT-4 leukemia 25.9% | SR leukemia 14.6% | RPMI-8226 leukemia 25% | OVCAR-8 ovarian 41.6% | OVCAR-5 ovarian 119% | OVCAR-4 ovarian 29.5% | SK-OV-3 ovarian 40.3% | IGROV1 ovarian 34.4% | OVCAR-3 ovarian 36.8% | HS 578T breast 44.1% | NCI/ADR-RES ovarian 18.6%

N#Cc1c(NC(=O)c2ccc(C(F)(F)F)c(Cl)c2)sc2c1CCC(=O)C2
inactive: TK-10 renal 16% | A498 renal 74.1%
active: SK-MEL-2 melanoma -9.04% | EKVX NSCLC -79.9% | UO-31 renal -98.8% | ACHN renal -96.5% | CAKI-1 renal -72% | CCRF-CEM leukemia 5.53% | MOLT-4 leukemia -6.19% | SR leukemia -11.8% | RPMI-8226 leukemia 0.426% | OVCAR-8 ovarian -34% | OVCAR-5 ovarian -8.2% | OVCAR-4 ovarian -21.1% | SK-OV-3 ovarian -30.1% | IGROV1 ovarian -35.3% | OVCAR-3 ovarian -57% | HS 578T breast -26% | NCI/ADR-RES ovarian -48.9%

CC1=N/C(=C\c2ccc(N(C)C)cc2)C(=O)N1CCc1ccc(S(N)(=O)=O)cc1
inactive: SK-MEL-2 melanoma 97.9% | EKVX NSCLC 95.2% | UO-31 renal 87.9% | TK-10 renal 110% | ACHN renal 105% | CAKI-1 renal 88.3% | A498 renal 102% | CCRF-CEM leukemia 88.4% | MOLT-4 leukemia 93.6% | SR leukemia 86.4% | RPMI-8226 leukemia 87.1% | OVCAR-8 ovarian 97.9% | OVCAR-5 ovarian 116% | OVCAR-4 ovarian 99.7% | SK-OV-3 ovarian 95.3% | IGROV1 ovarian 103% | OVCAR-3 ovarian 109% | HS 578T breast 91.6% | NCI/ADR-RES ovarian 96.6%

O=c1cc(-c2ccccc2)oc2cc(OCCCCNCc3ccccc3)cc(O)c12
active: CCRF-CEM leukemia 2.88% | MOLT-4 leukemia -0.919% | SR leukemia -29.7% | RPMI-8226 leukemia -22.6% | NCI/ADR-RES ovarian -68.4%
inactive: SK-MEL-2 melanoma 53.1% | EKVX NSCLC 25.1% | UO-31 renal 37% | TK-10 renal 78.9% | ACHN renal 59.9% | CAKI-1 renal 25.7% | A498 renal 37.6% | OVCAR-8 ovarian 52.6% | OVCAR-5 ovarian 92.1% | SK-OV-3 ovarian 61.1% | IGROV1 ovarian 63.8% | OVCAR-3 ovarian 64.3% | HS 578T breast 39.6%

Cc1ccc(-c2ccc(SCC(=O)Nc3ccc(Cl)c(C(F)(F)F)c3)nn2)cc1
active: MOLT-4 leukemia 8.91% | OVCAR-8 ovarian 1.56% | OVCAR-3 ovarian 2.46% | NCI/ADR-RES ovarian -23.5%
inactive: SK-MEL-2 melanoma 12.8% | EKVX NSCLC 36.7% | SN12C renal 35.2% | TK-10 renal 59.8% | ACHN renal 43.4% | CAKI-1 renal 41.7% | A498 renal 80.3% | CCRF-CEM leukemia 19.8% | RPMI-8226 leukemia 19.7% | OVCAR-5 ovarian 39.1% | OVCAR-4 ovarian 62.4% | SK-OV-3 ovarian 46.6% | IGROV1 ovarian 30.1% | HS 578T breast 15.7%
